Data as given in PubChem BioAssay (EPA / NIEHS).
“And” between values parts separate entries of the source, which are not always exact repeats. Equal entries are not always repeated. A structure can be active in one record and inactive in another. The source made the active and inactive calls. Rule for the calls: active = hit-call score of the fitted dose curve at least 0.9, where 1 is the maximum; inactive = score below 0.9.

Legend:
[1] = BSK_hDFCGF_SRB: Viability Assessment in the BioMAP Diversity Plus: hDFCGF Assay (AID 2283061); conditions: primary human foreskin fibroblasts;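 note: cells exposed to compound for 24 h before the read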
Method in brief: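 Cells were dosed with test chemical, cultured 24 h, fixed with 10% TCA, then stained with 0.1% SRB and read at 560 nm. The fibroblasts were human foreskin primary cells, and DMSO served as baseline.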

[2] = read-out: TIMP metallopeptidase inhibitor 1 (TIMP1), TIMP1 (gene 7076); assay: BSK_hDFCGF_TIMP1: BioMAP Diversity Plus: hDFCGF Assay for TIMP metallopeptidase inhibitor 1 (TIMP1) Biomarker Activity (AID 2283062); conditions: primary human foreskin fibroblasts; actives raise or lower the signal
Method in brief: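 Fibroblasts from human foreskin are treated with test chemical and harvested at 24 h. TIMP-1 is quantified by ELISA, and gain or loss of signal is scored against DMSO.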

[3] = read-out: Monokine induced gamma interferon (MIG), CXCL9 (gene 4283); assay: BSK_hDFCGF_MIG: BioMAP Diversity Plus: hDFCGF Assay for Monokine induced gamma interferon (MIG) Biomarker Activity (AID 2283063); conditions: primary human foreskin fibroblasts; actives raise or lower the signal
Method in brief: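 MIG signal, determined by ELISA, reflects 24 h chemical exposure of human skin primary fibroblasts. DMSO serves as negative control and baseline.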

[4] = read-out: Matrix Metallopeptidase 1 (MMP1), MMP1 (gene 4312); assay: BSK_hDFCGF_MMP1: BioMAP Diversity Plus: hDFCGF Assay for Matrix Metallopeptidase 1 (MMP1) Biomarker Activity (AID 2283064); conditions: primary human foreskin fibroblasts; actives raise or lower the signal
Method in brief: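 Human foreskin fibroblasts exposed to chemical for 24 h; MMP1 detected by ELISA, with DMSO as baseline for bidirectional fitting.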

[5] = read-out: Vascular cell adhesion molecule 1 (VCAM1), VCAM1 (gene 7412); assay: BSK_hDFCGF_VCAM1: BioMAP Diversity Plus: hDFCGF Assay for Vascular cell adhesion molecule 1 (VCAM1) Biomarker Activity (AID 2283065); conditions: primary human foreskin fibroblasts; actives raise or lower the signal;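 for AC50: VCAM-1 protein level quantified by ELISA after 24 h chemical exposure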
Method in brief: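 Cells are dosed, cultured for 24 h, then VCAM-1 is quantified by ELISA; signal increases and decreases are both fitted relative to DMSO.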

[6] = read-out: Plasminogen activator inhibitor-1 (PAI1), SERPINE1 (gene 5054); assay: BSK_hDFCGF_PAI1: BioMAP Diversity Plus: hDFCGF Assay for Plasminogen activator inhibitor-1 (PAI1) Biomarker Activity (AID 2283066); conditions: primary human foreskin fibroblasts; actives raise or lower the signal
Method in brief: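 PAI-1 levels in human dermal foreskin fibroblasts were quantified by ELISA 24 h after dosing, with gain or loss analysed against DMSO. Overt cytotoxicity was checked by sulforhodamine B total-protein staining in parallel cultures.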

[7] = read-out: Intercellular Adhesion Molecule 1 (ICAM1), ICAM1 (gene 3383); assay: BSK_KF3CT_ICAM1: BioMAP Diversity Plus: KF3CT Assay for Intercellular Adhesion Molecule 1 (ICAM1) Biomarker Activity (AID 2283067); conditions: primary human keratinocytes with fibroblasts; actives raise or lower the signal
Method in brief: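 Dose the keratinocyte/fibroblast co-culture, wait 24 h, measure ICAM-1 by ELISA, then fit increases or decreases against DMSO. Cytotoxicity is checked in parallel cultures by SRB total-protein staining.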

[8] = read-out: Interferon-gamma inducible Protein 10 (IP10), CXCL10 (gene 3627); assay: BSK_KF3CT_IP10: BioMAP Diversity Plus: KF3CT Assay for Interferon-gamma inducible Protein 10 (IP10) Biomarker Activity (AID 2283068); conditions: primary human keratinocytes with fibroblasts; actives raise or lower the signal
Method in brief: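 Human keratinocyte plus foreskin fibroblast primary co-culture exposed to test chemical for 24 h; IP-10 measured by ELISA. Concentration-response fitted bidirectionally against DMSO control as baseline.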

[9] = BSK_KF3CT_SRB: Viability Assessment in the BioMAP Diversity Plus: KF3CT Assay (AID 2283069); conditions: primary human keratinocytes with fibroblasts;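 note: fitted for both signal gain and loss against DMSO baseline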
Method in brief: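 Overt cytotoxicity is assessed as total protein by sulforhodamine B staining in parallel human skin co-cultures at 24 h after dosing. DMSO serves as negative control and baseline.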

[10] = read-out: Interleukin-1 alpha (IL1a), IL1A (gene 3552); assay: BSK_KF3CT_IL1a: BioMAP Diversity Plus: KF3CT Assay for Interleukin-1 alpha (IL1a) Biomarker Activity (AID 2283070); conditions: primary human keratinocytes with fibroblasts; actives raise or lower the signal
Method in brief: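 Readout is IL-1a level by ELISA, compared bidirectionally with DMSO as baseline. Cells: human keratinocytes co-cultured with foreskin fibroblasts, harvested 24 h post-dose.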

[11] = read-out: C-C motif chemokine 2 (Homo sapiens) (UniProt P13500); assay: BSK_KF3CT_MCP1: BioMAP Diversity Plus: KF3CT Assay for Monocyte Chemoattractant Protein 1 (MCP1/CCL2) Biomarker Activity (AID 2283073); conditions: primary human keratinocytes with fibroblasts; actives raise or lower the signal
Method in brief: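 Keratinocytes and foreskin fibroblasts were co-cultured, dosed with chemical, and sampled 24 h later. MCP-1 was quantified by ELISA, and the endpoint was analyzed with bidirectional fitting using DMSO as negative control.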

[12] = read-out: Matrix Metallopeptidase 9 (MMP9), MMP9 (gene 4318); assay: BSK_KF3CT_MMP9: BioMAP Diversity Plus: KF3CT Assay for Matrix Metallopeptidase 9 (MMP9) Biomarker Activity (AID 2283074); conditions: primary human keratinocytes with fibroblasts; actives raise or lower the signal;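 for AC50: MMP9 protein level quantified by ELISA in the co-culture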
Method in brief: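 Values come from bidirectional fitting relative to DMSO of MMP-9 levels, which were measured by ELISA. Measurements were taken 24 h after chemical dosing of a keratinocyte and foreskin fibroblast co-culture.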

[13] = read-out: urokinase plasminogen activator (uPA), PLAU (gene 5328); assay: BSK_KF3CT_uPA: BioMAP Diversity Plus: KF3CT Assay for urokinase plasminogen activator (uPA) Biomarker Activity (AID 2283075); conditions: primary human keratinocytes with fibroblasts; actives raise or lower the signal
Method in brief: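 Values derive from bidirectional fitting against DMSO controls. Keratinocyte/foreskin fibroblast co-cultures received chemical; 24 h later uPA was detected by ELISA, with SRB total-protein staining in parallel wells for overt cytotoxicity.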

CD40, CD40 (gene 958) = assay: BSK_LPS_CD40: BioMAP Diversity Plus: LPS Assay for CD40 Biomarker Activity (AID 2283076); conditions: primary human HUVEC with PBMC; actives raise or lower the signal
Method in brief: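 CD40 signal, measured by ELISA, is fitted in both directions relative to DMSO vehicle. The system is an LPS-driven human vascular primary co-culture of endothelial cells and PBMC, sampled 24 h after compound addition.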

[14] = read-out: E-selectin (Homo sapiens) (UniProt P16581); assay: BSK_LPS_Eselectin: BioMAP Diversity Plus: LPS Assay for Eselectin Biomarker Activity (AID 2283077); conditions: primary human HUVEC with PBMC; actives raise or lower the signal
Method in brief: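 Signal of E-selectin, detected by ELISA, served as the endpoint; cells were umbilical vein endothelium with PBMC, read 24 h after treatment. DMSO defined baseline, and both increases and decreases were fitted.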

[15] = read-out: Interleukin-8 (IL8), CXCL8 (gene 3576); assay: BSK_LPS_IL8: BioMAP Diversity Plus: LPS Assay for Interleukin-8 (IL8) Biomarker Activity (AID 2283078); conditions: primary human HUVEC with PBMC; actives raise or lower the signal
Method in brief: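 Endothelial cells and PBMC from human donors are co-cultured, treated with chemicals and LPS, then assayed for IL-8 by ELISA after 24 h. Parallel SRB staining (0.1% SRB after 10% TCA fixation, 560 nm) flags cytotoxicity.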

[16] = BSK_LPS_SRB: Viability Assessment in the BioMAP Diversity Plus: LPS Assay (AID 2283079); conditions: primary human HUVEC with PBMC;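 note: total protein by sulforhodamine B absorbance as a cytotoxicity measure; measured one day after compound addition; fitted in both directions against DMSO so loss or gain of signal counts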
Method in brief: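 Overt cytotoxicity was gauged by sulforhodamine B total-protein staining in a primary human vascular endothelial and mononuclear cell co-culture 24 h post-dosing. Activity was fitted in both directions relative to DMSO.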

[17] = read-out: Interleukin-1 alpha (IL1a), IL1A (gene 3552); assay: BSK_LPS_IL1a: BioMAP Diversity Plus: LPS Assay for Interleukin-1 alpha (IL1a) Biomarker Activity (AID 2283080); conditions: primary human HUVEC with PBMC; actives raise or lower the signal
Method in brief: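 Measured: IL-1 alpha via ELISA at 24 h in LPS-activated human umbilical vein endothelium–PBMC co-culture. Baseline: DMSO, bidirectional fitting.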

[18] = read-out: TIMP metallopeptidase inhibitor 2 (TIMP2), TIMP2 (gene 7077); assay: BSK_KF3CT_TIMP2: BioMAP Diversity Plus: KF3CT Assay for TIMP metallopeptidase inhibitor 2 (TIMP2) Biomarker Activity (AID 2283071); conditions: primary human keratinocytes with fibroblasts; actives raise or lower the signal
Method in brief: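 TIMP-2 measured by ELISA at 24 h in human keratinocyte/fibroblast primary co-cultures exposed to chemicals. Both increases and decreases were fitted against DMSO. Parallel cultures were stained with SRB for total protein as an overt-cytotoxicity check.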

[19] = read-out: Transforming growth factor beta 1 (TGFb1), TGFB1 (gene 7040); assay: BSK_KF3CT_TGFb1: BioMAP Diversity Plus: KF3CT Assay for Transforming growth factor beta 1 (TGFb1) Biomarker Activity (AID 2283072); conditions: primary human keratinocytes with fibroblasts; actives raise or lower the signal
Method in brief: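 ELISA quantifies TGF-b1 at 24 h post-dose in a primary human skin co-culture of keratinocytes and fibroblasts, with gain or loss judged against DMSO. Parallel SRB total-protein staining flags overt cytotoxicity.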

Measured: AC50

Sequence of E-selectin (Homo sapiens) (P16581 whole entry, looked up): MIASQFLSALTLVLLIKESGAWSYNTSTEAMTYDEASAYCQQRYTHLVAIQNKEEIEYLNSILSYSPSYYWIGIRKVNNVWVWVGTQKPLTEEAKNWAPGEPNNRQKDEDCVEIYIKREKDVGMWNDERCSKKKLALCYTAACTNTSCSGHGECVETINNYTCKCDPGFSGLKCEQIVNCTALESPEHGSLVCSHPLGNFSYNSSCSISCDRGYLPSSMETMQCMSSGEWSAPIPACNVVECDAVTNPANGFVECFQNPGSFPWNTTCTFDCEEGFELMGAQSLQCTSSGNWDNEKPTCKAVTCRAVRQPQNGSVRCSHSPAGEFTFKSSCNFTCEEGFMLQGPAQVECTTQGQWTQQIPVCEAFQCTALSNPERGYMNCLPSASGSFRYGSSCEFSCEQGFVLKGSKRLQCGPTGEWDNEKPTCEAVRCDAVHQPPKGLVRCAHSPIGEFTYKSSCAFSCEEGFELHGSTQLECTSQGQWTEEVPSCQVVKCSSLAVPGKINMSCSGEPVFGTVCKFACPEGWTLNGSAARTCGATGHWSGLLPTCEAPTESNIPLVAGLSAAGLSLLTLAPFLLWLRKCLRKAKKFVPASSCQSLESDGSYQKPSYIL

C=CC(=O)OCCC(F)(F)C(F)(F)C(F)(F)C(F)(F)C(F)(F)C(F)(F)C(F)(F)C(F)(F)F
active: [12] 12.6 µM and 8.83 µM
not listed: [18] | [19]
inactive: all other assays above

CCCCc1oc2ccccc2c1C(=O)c1cc(I)c(OCCN(CC)CC)c(I)c1
active: [1] 4.64 µM | [2] 9.35 µM | [4] 9.45 µM | [5] 8.94 µM | [6] 4.81 µM | [7] 22.8 µM | [8] 8.36 µM | [10] 9.69 µM | [11] 11.9 µM | [12] 6.54 µM | [13] 9.85 µM | CD40, CD40 (gene 958) 13.9 µM | [14] 24.2 µM | [15] 25.9 µM | [16] 19.4 µM

C=CC(C)(CCC=C(C)C)OC(C)=O (configuration not stated)
active: [1] 36.1 µM | [6] 29.8 µM | [18] 32 µM | [12] 30.4 µM | [13] 31.2 µM
not listed: [8] | [9] | [17] | [19]
inactive: all other assays above

Cc1cccc2c1ccc1ccccc12
not listed: [3] | [8] | [17] | [18] | [19]
inactive: all other assays above

Cc1ccc(C(=O)c2ccccc2)cc1
active: [2] 31.4 µM | [4] 30.7 µM | [5] 30.5 µM | [6] 20 µM | [10] 20 µM
not listed: [3] | [8] | [9] | [17] | [18] | [19]
inactive: all other assays above

Oc1ccc(Cc2ccccc2O)cc1
not listed: [3] | [8] | [18] | [19]
inactive: all other assays above

CN(CCO)S(=O)(=O)C(F)(F)C(F)(F)C(F)(F)C(F)(F)C(F)(F)C(F)(F)C(F)(F)C(F)(F)F
active: [15] 4.94 µM
inactive: [1] | [2] | [4] | [5] | [6] | [7] | [10] | [18] | [11] | [12] | [13] | CD40, CD40 (gene 958) | [14] | [15] | [16] | [17]

CCCCCCCCCCCCOS(=O)(=O)O
inactive: [7] | CD40, CD40 (gene 958) | [14] | [15]
active: [1] 28 µM | [2] 32 µM | [4] 32.7 µM | [5] 29.3 µM | [6] 33.6 µM | [10] 20 µM | [11] 20 µM | [12] 30.9 µM | [13] 31.1 µM

CN(C)CCOC(c1ccccc1)c1ccccc1
not listed: [3] | [8] | [9] | [17] | [18] | [19]
inactive: all other assays above

Oc1c(Cl)cc(Cl)cc1Sc1cc(Cl)cc(Cl)c1O
active: [1] 1.67 µM and 1.78 µM | [2] 2.06 µM and 1.74 µM | [4] 2.14 µM and 2.37 µM | [5] 1.43 µM and 1.52 µM | [6] 1.23 µM and 1.32 µM | [7] 3.11 µM and 3.28 µM | [8] 2.75 µM and 2.98 µM | [10] 2.22 µM and 2.17 µM | [11] 2.23 µM and 2.57 µM | [12] 1.88 µM and 2.08 µM | [13] 3.48 µM and 3.57 µM | CD40, CD40 (gene 958) 14.2 µM | [14] 35.1 µM and 31.9 µM | [15] 36.5 µM and 33.4 µM | [16] 20 µM and 6.67 µM | [17] 35.4 µM and 35.6 µM

O=C1c2ccc(O)c(O)c2C(=O)c2c(O)ccc(O)c21
not listed: [3] | [8] | [9] | [17] | [19]
inactive: all other assays above

O=P(O)(O)CCC(F)(F)C(F)(F)C(F)(F)C(F)(F)C(F)(F)C(F)(F)C(F)(F)C(F)(F)F
active: [6] 29.5 µM and 18.4 µM | CD40, CD40 (gene 958) 30 µM | [16] 35.3 µM
inactive: [1] | [2] | [4] | [5] | [7] | [9] | [10] | [11] | [12] | [13] | CD40, CD40 (gene 958) | [14] | [15] | [16] | [17]

OCC(CO)(CBr)CBr
not listed: [3] | [8] | [9] | [17] | [18]
inactive: all other assays above
